PubChem BioAssay AID1626 (SRMLSC, 2009)
The campaign covered roughly 220,000 compounds. About 2,000 (0.91%) were called active. About 2% were inconclusive and are not listed. No stated cut-off is given here; in the data, inconclusive means inhibition above about 80% without an active follow-up result; inactive means below that; test concentration not stated here. Not all results are given here. Entries with a potency or affinity are not part of this list.

assay: M. tuberculosis H37Rv growth inhibitors, H37Rv strain (AID 1626); conditions: stronger effect = higher value, concentration not given here;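 further: bacteria incubated seven days before Alamar blue readout; 0% = bacteria only wells and 100% = bacteria with antibiotic wells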

Row | SMILES | inhibition
1 | COc1ccc(NCc2nc3ccccc3n2CCOc2ccccc2)cc1 | 77.4% (inactive)
2 | Cc1ccc(NCc2nc3ccccc3n2CCOc2ccccc2)cc1 | 4.17% (inactive)
3 | CC(OC(=O)C1CC1)C(=O)Nc1cc(C(F)(F)F)ccc1Cl (configuration not stated) | -2.2% (inactive)
4 | CC(C)C(OC(=O)c1ccccc1)c1nccc2ccccc12 (configuration not stated) | 1.56% (inactive)
5 | O=C(OC(c1ccccc1)c1nccc2ccccc12)c1cccc([N+](=O)[O-])c1 (configuration not stated) | 2.31% (inactive)
6 | O=C(CC1SC(=Nc2ccccc2)N(CCc2c[nH]c3ccccc23)C1=O)Nc1ccccc1F (configuration not stated) | 11.6% (inactive)
7 | COc1cc(/C=C(\C#N)C(=O)NCC2CCCO2)cc(OC)c1OC (configuration not stated) | 2.41% (inactive)
8 | CCCCCCN1C=CC=C/C1=C/C=C(C#N)C#N | -1.95% (inactive)
9 | COc1ccc(C(O)C(CN2CCOCC2)c2ccccc2)cc1F (configuration not stated) | -9.62% (inactive)
10 | CCCOc1ccc(C(=O)C(CN2CCOCC2)c2ccccc2)cc1 (configuration not stated) | 78.9% (inactive)
11 | CCCCOc1ccc(C(=O)C(CN2CCOCC2)c2ccccc2)cc1 (configuration not stated) | 66.5% (inactive)
12 | COc1ccc(C(=O)CN2CCOCC2)cc1F | -8.03% (inactive)
13 | CC(NC1CCCCC1)C(O)C12CC3CC(CC(C3)C1)C2 (configuration not stated) | -0.62% (inactive)
14 | CCn1nc(C(=O)OCC(=O)c2cc(C)n(Cc3cccs3)c2C)c2ccccc2c1=O | -3.97% (inactive)
15 | CN1CCN(NC(=O)c2cccc(C(F)(F)F)c2)CC1 | -1.25% (inactive)
16 | CCNc1nc(NC(C)(C)C)nc(N(C#N)CC)n1 | 2.33% (inactive)
17 | Cc1cccn2c(=O)c(C=Nc3ccccc3)c(NCCO)nc12 | 2.59% (inactive)
18 | COc1ccc(Nc2nc3c(C)cccn3c(=O)c2C=NCc2ccccc2)cc1 | 10.2% (inactive)
19 | COc1cc(C(=O)OCC(=O)NC2CCS(=O)(=O)C2)c([N+](=O)[O-])cc1OC (configuration not stated) | -0.03% (inactive)
20 | COC(CC(=O)NNC(=S)Nc1ccc(Cl)cc1)OC | 4.27% (inactive)
21 | CCOC(=O)C1=C(N)N(c2ccc(N3CCCCC3)cc2)C(=O)C1 | -16.5% (inactive)
22 | O=C(CN(C(=O)c1ccccc1Cl)C1CCCCC1)Nc1ccc(Cl)c([N+](=O)[O-])c1 | -3.85% (inactive)
23 | Cc1ccc([N+](=O)[O-])cc1NC(=O)CN(C(=O)c1ccc(Cl)cc1)C1CCCCC1 | 3.68% (inactive)
24 | Cc1ccccc1NC(=O)C(=O)NCCCN1CCOCC1 | -3.37% (inactive)
25 | COc1cc(C(=O)O/N=C(\N)c2cccc([N+](=O)[O-])c2)cc(OC)c1OC | -4% (inactive)
26 | O=C(NCCOc1ccccc1)c1cc(C(=O)NCCOc2ccccc2)cc([N+](=O)[O-])c1 | 15.8% (inactive)

Row | SMILES | inhibition
27 | COc1cccc(OCCNC(=O)c2cccc(OC)c2)c1 | 4.61% (inactive)
28 | COc1cc(/C=C/C(=O)c2ccc(C)c([N+](=O)[O-])c2)cc(OC)c1O | 9.83% (inactive)
29 | COc1cc(/C=C/C(=O)c2ccc(O)cc2)ccc1OCC#N | 17.5% (inactive)
30 | COc1cc(/C=C/C(=O)c2ccc(C)cc2)ccc1OCC#N | 8.8% (inactive)
31 | COc1cccc(C(=O)/C=C/c2ccc(SC)cc2)c1 | 5.8% (inactive)
32 | COc1cccc(/C=C/C(=O)c2ccc(C)c([N+](=O)[O-])c2)c1 | 17.5% (inactive)
33 | CC(=O)c1c(C)[nH]c(C(=O)CSc2nnc(CN3CCCCCC3=O)n2-c2ccccn2)c1C | -2.46% (inactive)
34 | Cc1ccc(C(=O)N(c2ccccc2)C2CC(C)N(C(=O)c3ccco3)c3ccccc32)cc1 (configuration not stated) | 0.9% (inactive)
35 | CCn1c(SCC(=O)Nc2nccs2)nnc1-c1ccccc1 | -4.51% (inactive)
36 | Clc1cc2nc[nH]c2cc1Cl | -8.63% (inactive)
37 | CCCc1cc(=O)[nH]c(SCc2csc(-c3ccccc3)n2)n1 | -1.65% (inactive)
38 | Nc1nnc(-c2cccc(F)c2)s1 | 1% (inactive)
39 | CC1CN(c2ccc(S(=O)(=O)N3CCOCC3)cn2)CC(C)O1 (configuration not stated) | -1.99% (inactive)
40 | CC(=O)c1cc(C#N)c(SCc2ccc(F)cc2)nc1C | -3.8% (inactive)
41 | Cc1ccc(S(=O)(=O)CCN2CCC(n3cccc3)CC2)cc1 | -2.9% (inactive)
42 | O=C(/C=C/c1cccc([N+](=O)[O-])c1)Nc1cccc(NC(=O)c2cccs2)c1 | 13.1% (inactive)
43 | COc1cc(/C=C/C(=O)O)cc(OC)c1OC | -1.87% (inactive)
44 | O=C(/C=C/c1cccc([N+](=O)[O-])c1)Nc1ccc(NC(=O)c2cccs2)cc1 | 3.17% (inactive)
45 | COc1ccc(Oc2ccc(/C=C/C(=O)c3cccc(OC)c3)cc2[N+](=O)[O-])cc1 | 4.34% (inactive)
46 | COc1cc(/C=C/C(=O)OCC(=O)NC(=O)NC(C)C)ccc1OCC#N | 11.7% (inactive)
47 | COc1cc(/C=C/C(=O)OCC(=O)NC(=O)NC(C)(C)C)ccc1OCC#N | 53.3% (inactive)
48 | COc1cc(/C=C/C(=O)c2ccccc2O)cc(OC)c1OC | -1.73% (inactive)
49 | O=C(/C=C/c1ccc(N2CCCCC2)c([N+](=O)[O-])c1)c1ccc(O)cc1 | 52.4% (inactive)
50 | CCN(C(=O)CSc1nnc(-c2ccc(Cl)cc2)n1C)C1CCS(=O)(=O)C1 (configuration not stated) | 1.77% (inactive)
51 | O=C(NCc1nnc(SCC(=O)N2CCOCC2)o1)c1cccs1 | 3.48% (inactive)
52 | COc1ccc(-n2cc(CNCCN3CCOC3=O)c(-c3ccccc3Cl)n2)cc1 | 2.78% (inactive)

Row | SMILES | inhibition
53 | COC(=O)NC(NC(=S)Nc1cccc(C)c1)C(Cl)(Cl)Cl (configuration not stated) | -2.36% (inactive)
54 | O=C(/C=C/c1ccc([N+](=O)[O-])cc1)NC1CC2CCC1C2 (configuration not stated) | 73.7% (inactive)
55 | O=C(/C=C/c1ccccc1)NC1CC2CCC1C2 (configuration not stated) | 0.01% (inactive)
56 | O=C(/C=C/c1ccccc1F)c1ccoc1 | 2.06% (inactive)
57 | CN(C)/C=C/C(=O)c1cccc([N+](=O)[O-])c1 | 6.88% (inactive)
58 | O=c1c2ccccc2ncn1CCOCCOc1cccc(Br)c1 | -2.48% (inactive)
59 | CC(C)(C)c1ccc(OCCOc2ccc(C(C)(C)C)cc2NC=O)c(NC=O)c1 | 7.57% (inactive)
60 | Cc1cc(NC(=O)CSc2ccc(-c3cccc([N+](=O)[O-])c3)nn2)no1 | 13.3% (inactive)
61 | Cn1c(O)c(N=NC(=O)C2COc3ccccc3O2)c2ccccc21 (configuration not stated) | 2.52% (inactive)
62 | COc1ccc(Br)cc1CN(C)C(C)C(=O)Nc1cc([N+](=O)[O-])ccc1OC (configuration not stated) | 6.06% (inactive)
63 | O=Nc1c(O)n(Cc2cccc(Cl)c2)c2ccccc12 | -7.32% (inactive)
64 | c1ccc(Cc2nn3c(COc4ccccc4)nnc3s2)cc1 | 8.35% (inactive)
65 | CSc1nc(C)c(Cc2c(F)cccc2Cl)c(=O)[nH]1 | -5.44% (inactive)
66 | C=C(C)C1CC=C(CN2CC(C)OC(C)C2)CC1 (configuration not stated) | -0.53% (inactive)
67 | Cc1ccc2c(Cl)cc(Cl)c(OCC(=O)O)c2n1 | -9.9% (inactive)
68 | Cc1ccc2c(Cl)cc(Cl)c(OCC(=O)N(C(C)C)C(C)C)c2n1 | 7.37% (inactive)
69 | COC(=O)COc1c(Cl)cc(Cl)c2ccc(C)nc12 | 70.4% (inactive)
70 | Cc1ccc(NC(=O)CN(C)C(=O)COc2c(Cl)cc(Cl)c3ccc(C)nc23)cc1 | 5.82% (inactive)
71 | COCCCNC(=O)c1ccc(N2CCOCC2)c(NS(=O)(=O)c2ccc(OC)cc2)c1 | -10.8% (inactive)
72 | Cc1ccc(SC[C@H](c2ccccc2)N2CCN(CCc3ccccc3)CCC2=O)cc1 | 0.98% (inactive)
73 | COC(=O)C(C(=O)OC)c1ccc(N)cc1 | 79.1% (inactive)
74 | N/C(=N/OC(=O)c1ccccc1Cl)c1nonc1N | -5.25% (inactive)
75 | N=C(N)CCCOc1ccccc1-c1ccccc1 | 4.47% (inactive)
76 | O=C(CN1C(=O)c2ccccc2C1=O)Nc1ccc(N2CCOCC2)cc1 | 1.44% (inactive)
77 | O=C(NCCN1CCOCC1)c1ccc2c(c1)N(Cc1cccc(F)c1)C(=O)c1ccccc1S2 | 2.5% (inactive)
78 | Cc1cc(Nc2c(C)n(C)n(-c3ccccc3)c2=O)n2c(nc3cc(F)c(F)cc32)c1C#N | -5.9% (inactive)

Row | SMILES | inhibition
79 | Cc1cc(Cl)n2c(nc3ccccc32)c1C#N | -11.2% (inactive)
80 | COC(=O)c1[nH]c2ccc(Br)cc2c1NC(=O)C(C)N1CCN(C2CCCCC2)CC1 (configuration not stated) | -3.42% (inactive)
81 | CC1CCc2nc3ccccc3c(C(=O)OCC(=O)NC3CCS(=O)(=O)C3)c2C1 (configuration not stated) | -5% (inactive)
82 | CN(C(=O)COC(=O)c1c2c(nc3ccccc13)/C(=C/c1cccc([N+](=O)[O-])c1)CCC2)C1CCS(=O)(=O)C1 (configuration not stated) | 78.5% (inactive)
83 | Cc1nn(C)c(C(=O)Nc2ccn(Cc3ccccc3F)n2)c1[N+](=O)[O-] | -2.14% (inactive)
84 | O=[N+]([O-])c1ccc(NCCCO)c(S(=O)(=O)N2CCOCC2)c1 | -3.72% (inactive)
85 | COc1ccc2c(c1)sc(=N)n2CC(=O)Nc1cc(C)cc(C)c1 | 3.49% (inactive)
86 | COc1ccc2c(c1)c1ccccc1n2C | -6.03% (inactive)
87 | O=C(O)COc1ccccc1Cc1ccccc1 | -9.69% (inactive)
88 | O=C(COc1ccc(F)cc1)N1c2ccccc2CCc2ccccc21 | 6.06% (inactive)
89 | O=C(CCC1CCCN(c2ncccn2)C1)N1CCN(c2ccccn2)CC1 (configuration not stated) | 0.77% (inactive)
90 | N#C/C(=C/c1ccncc1)c1nc2ccccc2s1 | 4.82% (inactive)
91 | N#C/C(=C\c1ccco1)c1nc2ccccc2s1 | 4.85% (inactive)
92 | Cc1ccc(OCC(=O)n2nc(C)cc2C)c(C)c1 | 10% (inactive)
93 | COc1ccc(N2C(=O)CC(N3CCC(c4nc5ccccc5[nH]4)CC3)C2=O)cc1 (configuration not stated) | -1.11% (inactive)
94 | O=C(CN1C(=O)NC2(CCCCCCC2)C1=O)N1CCc2ccccc2C1 | -9.98% (inactive)
95 | CSc1nsc(SCC(=O)Nc2ccc3c(c2)OCCO3)n1 | -14.4% (inactive)
96 | CSc1nsc(SCC(=O)Nc2cccc(C(C)=O)c2)n1 | -15.7% (inactive)
97 | CCOc1ccc2nc(SCC(=O)NC(=O)C(C)C)sc2c1 | 3.81% (inactive)
98 | COc1ccc2nc(NC(=O)CSc3nnnn3C3CCCCC3)sc2c1 | 0.53% (inactive)
99 | O=C(CSc1nc2ccccc2s1)Nc1ccc2c(c1)OCO2 | 76.4% (inactive)
100 | CCn1nnnc1SCC(=O)Nc1nc2ccc(OC)cc2s1 | 1.9% (inactive)
101 | CSc1nsc(SCC(=O)Nc2nc3ccc(C)cc3s2)n1 | 10.3% (inactive)
102 | CSc1nsc(SCC(=O)Nc2nc3ccccc3s2)n1 | 52.1% (inactive)
